Assay results published in PubChem BioAssay (NCI).
About 79,000 compounds went through this panel and 15% of them were active in at least one assay; those are over-represented in the sample as a whole. Calls of active or inactive are those of the source. Cut-off read from the data, not from the text of the source: active = growth inhibition above about 70%; inactive = the rest.

Assays:
[1] = NCI Yeast Anticancer Drug Screen. Data for the rad50 strain (AID 155);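 note: 0% = growth of vehicle-only cultures of the same strain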; details: S. cerevisiae rad50 strain growth inhibition, stronger effect = higher value
Summary of the method: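 A DNA repair-deficient yeast mutant serves as the test organism; compound-induced growth inhibition is calculated against vehicle-treated cells.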

[2] = NCI Yeast Anticancer Drug Screen. Data for the mec2-1 strain (AID 157); details: S. cerevisiae mec2-1 strain, stronger effect = higher value
Summary of the method: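 Strain: mec2-1 (DNA repair/cell cycle alteration). Compound exposure, then growth measured; inhibition expressed relative to vehicle.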

[3] = NCI Yeast Anticancer Drug Screen. Data for the sgs1 mgt1 strain (AID 161);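 note: 0% = growth of cultures given vehicle only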; details: S. cerevisiae sgs1 mgt1 strain, stronger effect = higher value
Summary of the method: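 Mutant yeast exposed to compound; growth scored against vehicle-only wells.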

[4] = NCI Yeast Anticancer Drug Screen. Data for the cln2 rad14 strain (AID 165);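 note: 0% = growth equal to vehicle treated cultures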; details: S. cerevisiae cln2 rad14 strain, stronger effect = higher value
Summary of the method: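 Compounds are applied to the cln2 rad14 yeast strain, and growth is then compared with that of vehicle-treated cultures to give inhibition.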

[5] = NCI Yeast Anticancer Drug Screen. Data for the bub3 strain (AID 167); details: S. cerevisiae bub3 mutant strain, stronger effect = higher value
Summary of the method: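 Inhibition values come from growth of compound-treated mutant yeast normalised to vehicle-treated controls.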

[6] = NCI Yeast Anticancer Drug Screen. Data for the mlh1 rad18 strain (AID 175); details: S. cerevisiae mlh1 rad18 strain growth inhibition, stronger effect = higher value
Summary of the method: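 Read-out is yeast growth inhibition, calculated against vehicle-only controls. The compound was applied to a strain engineered with DNA damage repair alterations.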

[7] = at 5.0 µM (retest, dose inferred, filed as 0.5)
[8] = at 50.0 µM (retest, dose inferred, filed as 5.0)

Measured: growth inhibition

COc1ccc(C(=O)Nc2ccc(Cl)cc2)cc1
inactive: [1]; [7] -21% | [1]; [8] -17% | [1]; at 50.0 µM 3.75% | [2]; [7] -26% | [2]; [8] -12% | [2]; at 50.0 µM 1.85% | [3]; [7] 0% | [3]; [8] 0% | [3]; at 50.0 µM 5.85% | [4]; [7] -7% | [4]; [8] 5% | [4]; at 50.0 µM 44.2% | [5]; [7] -14% | [5]; [8] -6% | [5]; at 50.0 µM -8.95% | [6]; [7] -8% | [6]; [8] -11% | [6]; at 50.0 µM -23.3%

Cc1[nH]nc(-c2cccnc2)c1N=NN1CCOCC1
active: [1]; [8] 70% | [2]; [8] 79% | [2]; at 50.0 µM 97.5% | [3]; [8] 98% | [3]; at 50.0 µM 96% | [4]; [8] 80% | [5]; [8] 99% | [6]; [8] 77% | [6]; at 50.0 µM 98%
inactive: [1]; [7] -4% | [1]; at 50.0 µM 64% | [2]; [7] 7% | [3]; [7] -5% | [4]; [7] -2% | [4]; at 50.0 µM 58.5% | [5]; [7] -3% | [5]; at 50.0 µM 5.35% | [6]; [7] -3%

CC(=O)Nc1ccc(C#N)c2ccccc12
inactive: [1]; [7] 43% | [1]; [8] 33% | [1]; at 50.0 µM 40.4% | [2]; [7] 42% | [2]; [8] 33% | [2]; at 50.0 µM 35.8% | [3]; [7] 0% | [3]; [8] 29% | [3]; at 50.0 µM 23.1% | [4]; [7] 41% | [4]; [8] 34% | [4]; at 50.0 µM 7.4% | [5]; [7] 21% | [5]; [8] 44% | [5]; at 50.0 µM 40.8% | [6]; [7] 35% | [6]; [8] 35% | [6]; at 50.0 µM 19.4%

CC(C)NCC=C=Nc1ccccc1
inactive: [1]; [7] -11% | [1]; [8] -32% | [1]; at 50.0 µM 45.8% | [2]; [7] -30% | [2]; [8] -25% | [2]; at 50.0 µM 9.45% | [3]; [7] -8% | [3]; [8] -21% | [3]; at 50.0 µM 43.4% | [4]; [7] -2% | [4]; [8] -28% | [4]; at 50.0 µM 40.5% | [5]; [7] -26% | [5]; [8] -82% | [5]; at 50.0 µM -5.5% | [6]; [7] -9% | [6]; [8] -29% | [6]; at 50.0 µM 24.2%

CC1OC(OC2C(Oc3c(-c4ccc(O)c(O)c4O)oc4cc(O)ccc4c3=O)OC(CO)C(O)C2O)C(O)C(O)C1O (stereo not given)
inactive: [1]; [7] -4% | [1]; [8] -8% | [1]; at 50.0 µM 22.9% | [2]; [7] -5% | [2]; [8] 0% | [2]; at 50.0 µM -5.3% | [3]; [7] -5% | [3]; [8] 1% | [3]; at 50.0 µM -7.95% | [4]; [7] 7% | [4]; [8] 0% | [4]; at 50.0 µM -8.85% | [5]; [7] -1% | [5]; [8] 0% | [5]; at 50.0 µM 3.25% | [6]; [7] -5% | [6]; [8] -6% | [6]; at 50.0 µM -10.7%

NC(N)=Nc1ccc(Cc2ccc(N=C(N)N)cc2)cc1
inactive: [1]; [7] 0% | [1]; [8] -3% | [1]; at 50.0 µM -33.2% | [2]; [7] 0% | [2]; [8] -4% | [2]; at 50.0 µM -58% | [3]; [7] 2% | [3]; [8] 0% | [3]; at 50.0 µM -17.9% | [4]; [7] 3% | [4]; [8] 2% | [4]; at 50.0 µM 45% | [5]; [7] 3% | [5]; [8] 2% | [5]; at 50.0 µM -10.2% | [6]; [7] -6% | [6]; [8] -4% | [6]; at 50.0 µM -39%

CC(=O)c1c2c(cc3c1CC1(C3)Cc3cc4c(c(C(=O)O)c3C1)CCCC4)CCCC2 (stereo not given) (tested in a mixture with another compound)
active: [1]; [7] 90% | [1]; [8] 99% | [1]; at 50.0 µM 77.7% | [2]; [7] 84% | [2]; [8] 99% | [2]; at 50.0 µM 97% | [3]; [7] 94% | [3]; [8] 99% | [3]; at 50.0 µM 97.8% | [4]; [7] 94% | [4]; [8] 99% | [4]; at 50.0 µM 97.9% | [5]; [7] 82% | [5]; [8] 99% | [5]; at 50.0 µM 96% | [6]; [7] 96% | [6]; [8] 99% | [6]; at 50.0 µM 98%

O=[N+]([O-])c1c(I)ccc2ccccc12
active: [1]; [8] 90% | [2]; [8] 89% | [3]; [8] 95% | [6]; [8] 94%
inactive: [1]; [7] -24% | [1]; at 50.0 µM 41.9% | [2]; [7] 0% | [2]; at 50.0 µM -0.95% | [3]; [7] -6% | [3]; at 50.0 µM 17.6% | [4]; [7] -9% | [4]; [8] 41% | [4]; at 50.0 µM 11.5% | [5]; [7] -2% | [5]; [8] 66% | [5]; at 50.0 µM 5.25% | [6]; [7] 1% | [6]; at 50.0 µM 36.5%

FC(F)(F)c1nc2cc(SSc3cc4nc(C(F)(F)F)[nH]c4cc3Cl)c(Cl)cc2[nH]1
active: [1]; at 50.0 µM 97.5% | [2]; [8] 85% | [2]; at 50.0 µM 93.2% | [3]; [8] 87% | [3]; at 50.0 µM 95% | [4]; [8] 91% | [5]; at 50.0 µM 97% | [6]; [8] 97% | [6]; at 50.0 µM 97.7%
inactive: [1]; [7] 1% | [1]; [8] 51% | [2]; [7] -1% | [3]; [7] 0% | [4]; [7] -6% | [4]; at 50.0 µM 65.8% | [5]; [7] -18% | [5]; [8] 61% | [6]; [7] -12%

NC1=C(O)C(=O)C(c2c3ccccc3cc3ccccc23)O1 (stereo not given)
inactive: [1]; [7] 16% | [2]; [7] 17% | [3]; [7] 8% | [4]; [7] 7% | [5]; [7] 16% | [6]; [7] 4%
active: [1]; [8] 98% | [1]; at 50.0 µM 98.2% | [2]; [8] 98% | [2]; at 50.0 µM 98% | [3]; [8] 98% | [3]; at 50.0 µM 97.8% | [4]; [8] 95% | [4]; at 50.0 µM 95.9% | [5]; [8] 98% | [5]; at 50.0 µM 97.3% | [6]; [8] 98% | [6]; at 50.0 µM 97.5%
